Only some compounds are listed: those with a hit (about 3.2% of all), similar ones and a draw of the others.
EBV LMP1 NFkB = Epstein-Barr LMP1 NF-kappaB reporter inhibition. LMP1-induced NF-kappaB luciferase reporter cells, luminescence. inhibition, % at 12.5 µM. 0.69% of 350,000 active. AID 504558; in the data active means inhibition above about 41%;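 further: 0% = neutral control wells and 100% = reference inhibitor control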
PAX8 inh HTS = inhibitors of PAX8 transcriptional activity in RMG-I cells; inhibition, % at 12.6 µM; 1.2% of 360,000 active; RMG-I TPO-luciferase reporter, SteadyGlo, 24 h;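 active means mean replicate inhibition at least 60% with every replicate also reaching 60%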;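 further: luciferase light reporting Pax8 driven TPO promoter activity; plate controls were median of neutral control wells for no effect and mitoxantrone controls for full effect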
TROY NFkB inh = inhibitors of TROY-dependent NF-kB signaling; inhibition, % at 10 µM; 0.98% of 360,000 active; Q293 LMP1-TROYcd NF-kB luciferase reporter, 4 h;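 active means compounds whose plate-normalised and pattern-corrected inhibition of the luciferase reporter signal at the single screening dose is 50% or more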
LGR2 antag = inhibitors of bursicon-induced Drosophila LGR2 receptor cAMP signaling; 0.35% of 380,000 active; AID 720647; inhibition, % at 9.99 µM; HEK293 LGR2, CRE-luciferase, bursicon-stimulated, 4 h;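 active means drop in luminescence signal, shown as inhibition above about 50% in the replicate tests, limit read from the data, passing the limit was not always enough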;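 further: agonist challenge used bursicon conditioned medium at about half maximal strength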
TWEAK-Fn14 inh = TWEAK-Fn14 signaling inhibition; TWEAK-stimulated Fn14 reporter cells, luciferase luminescence, 8 h; 2% of 360,000 active; inhibition, % at 10 µM; AID 1159606; in the data active means inhibition above about 50%
EWS-Fli inh = inhibitors of EWS/Fli oncoprotein transcriptional activity. A673 NR0B1-luciferase reporter, viability-normalised. 0.67% of 350,000 active. inhibition, % at 12.6 µM. AID 651661;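 active means mean inhibition of at least 50% after viability correction, with every replicate also passing that limit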;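 further: firefly luciferase signal divided by Alamar Blue viability fluorescence both relative to DMSO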
The depositor's hits bear a star; . = no result shown.

SMILES	EBV LMP1 NFkB	PAX8 inh HTS	TROY NFkB inh	LGR2 antag	TWEAK-Fn14 inh	EWS-Fli inh
COc1ccc(S(=O)(=O)N2c3ccccc3OCC2CC(=O)O)cc1 (stereo not given)	-3	13	6	-8	-12	8
C[C@@H]1CN([C@H](C)CO)C(=O)c2cc(C#C[C@@H](C)O)cnc2O[C@H]1CN(C)C(=O)CC1CC1	.	.	.	4	.	-1
CCCn1nc([N+](=O)[O-])c(C(C#N)c2nc3ccccc3s2)c(Cl)c1=O (stereo not given)	-2	.	46	26	77*	.
CS(=O)(=O)N1[C@H](C#N)[C@H](c2ccccc2)[C@@H]1CO	.	-25	.	7	.	-11
CNC[C@@H]1Oc2c(NC(=O)C3CCCCC3)cccc2C(=O)N([C@@H](C)CO)C[C@H]1C	.	-5	.	-21	.	-7
O=C(Nc1cccn(Cc2c(Cl)cccc2Cl)c1=O)c1ccc(Cl)cc1Cl	4	11	16	.	64*	.
CC(=O)NCCc1ccc(C(=O)COC(=O)c2cccs2)cc1	-7	-20	48	.	61*	-30
COc1ccc(-n2c(CCC(=O)O)ccc2-c2ccc(F)cc2)c(OC)c1	-1	9	51*	-17	30	12
C[C@@H]1CN([C@H](C)CO)C(=O)c2cc(C#CCN(C)C)cnc2O[C@@H]1CN(C)C(=O)CCN1CCCCC1	.	-19	.	18	.	-42
CC(C)OP(=O)(Nc1cccc2ccccc12)OC(C)C	6	18	6	7	10	1
O=C(NCC[C@H]1CC[C@H](NS(=O)(=O)c2ccccc2)[C@@H](CO)O1)c1ccc2c(c1)OCO2	.	-18	.	-9	.	4
COC(=O)c1ccc(N/C=C\C(=O)c2ccc3c(c2)OCO3)cc1	1	-74	-37	-72	1	41
COc1cccc(/C=N/Nc2nc(Nc3ccccc3)nc(-n3nc(C)cc3C)n2)c1O	-8	.	-44	-21	35	.
COc1ccc(/C=N/N=C/c2ccc(OC)c(O)c2)cc1O	5	.	10	.	-4	.
Cc1ccc(C(=O)NC(NCc2ccccc2)C(Cl)(Cl)Cl)cc1 (stereo not given)	-1	145*	14	-1	0	5
CCNC(=O)Nc1ccc2c(c1)C(=O)N(C)[C@@H]1CC[C@@H](CC(=O)NCC3CC3)O[C@@H]1CO2	.	-21	.	10	.	-10
COc1ccc(S(=O)(=O)Nc2ccc3c(c2)C(=O)N([C@H](C)CO)C[C@H](C)[C@@H](CN(C)S(=O)(=O)c2ccccc2)OCCCC[C@H](C)O3)cc1	.	42	.	-6	.	2
O=C(Nc1ccc(F)cc1)N1CC(=O)N2[C@@H](CO)[C@@H](c3ccc(C#Cc4ccc(F)cc4)cc3)[C@@H]2C1	.	119*	.	11	.	2
O=C(CCCN1C(=O)/C(=C/c2ccccc2Cl)SC1=S)Nc1ccccn1	17	37	60*	3	82*	.
Cc1ccc(-c2c[n+](Cc3ccc(Cl)c(Cl)c3)c3n2CCC3)cc1	5	80*	28	-3	41	.
CC(=O)Nc1c(C(=O)N2CCCCCC2)cnn1-c1ccccc1	79*	.	-11	9	-1	.
O=C(Nc1cccc(S(=O)(=O)c2cccc(NC(=O)c3ccco3)c2)c1)c1ccco1	22	29	42	-8	59*	2
C/C=C/c1ccccc1[C@H]1[C@H](C#N)N(C(C)=O)[C@H]1CO	.	-6	.	3	.	5
C[C@H]1CCCCO[C@@H](CN(C)C(=O)Nc2ccc(C(F)(F)F)cc2)[C@@H](C)CN([C@@H](C)CO)C(=O)c2cc(NS(=O)(=O)c3cn(C)cn3)ccc2O1	.	91*	.	-2	.	28
Cc1ccc2c(c1)[nH]c1c(N3CCN(Cc4ccccc4)CC3)ncnc12	22	.	68*	.	96*	.
Cn1c(CNc2ccc(O)cc2)nc2ccccc21	-14	-34	-23	-29	17	-82
COc1ccccc1-n1cnc2cc(NCc3ccccn3)ccc21	4	.	56*	.	52*	.
COc1ccc(-c2cnc3c(NC=O)cc(-c4ccccc4)cn23)cc1OC	.	33	-28	-37	15	46
COc1ccc(NC(=O)N(C)C[C@H]2Oc3c(NC(=O)Nc4ccc5c(c4)OCO5)cccc3C(=O)N([C@@H](C)CO)C[C@H]2C)cc1	.	.	.	22	.	-1

Compound activity as filed in PubChem.
